Among the data in ChEMBL document CHEMBL3433997, “St. Jude Leishmania screening dataset” (2016) are inhibition values, retold here.

Where “and” joins values, the source holds several entries; their conditions need not be identical. Equal values may be shown once.

Type in all cases: functional
Assay [1] deals with Solute carrier family 2, facilitated glucose transporter member 1 (Homo sapiens) (UniProt P11166). Put plainly: ST_JUDE_LEISH: Cytotoxicity at 2uM final concentration against transgenic Leishmania Mexicana promastigotes LmGLUT1 that are glucose transport deficient and complemented with the human glucose transporter GLUT1. Activity is measured by DNA content using SYBR green in vitro.

For assay [2], the target named is Hexose transporter 1 (Plasmodium falciparum) (UniProt O97467). The assay can be described thus: ST_JUDE_LEISH: Cytotoxicity at 2uM final concentration against transgenic Leishmania Mexicana promastigotes LmPfHT that are glucose transport deficient and complemented with the Plasmodium falciparum hexose transporter. Activity is measured by DNA content using SYBR green in vitro.

The target of assay [3] is Glucose transporter (Leishmania mexicana) (UniProt O61059). Put plainly: ST_JUDE_LEISH: Cytotoxicity at 2uM final concentration against transgenic Leishmania Mexicana promastigotes LmGT2 that are glucose transport deficient and complemented with the L. Mexicana glucose transporter 2. Activity is measured by DNA content using SYBR green in vitro.

Chain of Solute carrier family 2, facilitated glucose transporter member 1 (Homo sapiens) (P11166 whole entry): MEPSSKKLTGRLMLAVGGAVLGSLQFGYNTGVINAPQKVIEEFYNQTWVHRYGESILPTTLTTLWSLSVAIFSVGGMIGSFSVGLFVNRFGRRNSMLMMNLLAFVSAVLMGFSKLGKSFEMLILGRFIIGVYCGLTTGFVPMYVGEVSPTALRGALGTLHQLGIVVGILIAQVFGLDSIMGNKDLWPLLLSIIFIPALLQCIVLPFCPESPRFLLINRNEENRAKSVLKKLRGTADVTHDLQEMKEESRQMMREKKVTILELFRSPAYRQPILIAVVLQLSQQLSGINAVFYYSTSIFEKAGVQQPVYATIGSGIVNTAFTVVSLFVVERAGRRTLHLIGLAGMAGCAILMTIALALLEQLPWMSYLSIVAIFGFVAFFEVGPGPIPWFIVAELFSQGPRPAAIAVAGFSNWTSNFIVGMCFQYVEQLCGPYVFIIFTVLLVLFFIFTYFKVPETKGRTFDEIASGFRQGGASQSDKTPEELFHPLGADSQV

By inhibition is commonly meant the change of the read-out against control, counted positive when it falls. Regarding `CCOC(=O)c1nc(-c2ccc(-c3ccccc3)cc2)[nH]c1N`, the values for the inhibition in assay [1], in assay [2] and in assay [3] were 3.98%, 2.89% and 2.52%, respectively.
Turning to `CS(=O)(=O)Cc1ccc(Nc2ncc(Cl)c(Nc3cccnc3C(N)=O)n2)cc1`, the figures for the inhibition in assay [1], in assay [2] and in assay [3] were 28.2%, 32.1% and 23%, respectively.
For `COc1cccc2c(NCCNc3ccnc4c(OC)cccc34)ccnc12`, the inhibition was found to be 6.77% in assay [1], 6.99% in assay [2] and 7.99% in assay [3].
The matching figures for `CN1CCC(N(Cc2ccc(-c3ccc(C(F)(F)F)cc3)cc2)C(=O)Cn2cc(Cc3cnn(C)c3)c(=O)nc2SCc2cccc(F)c2F)CC1`: 2.43%, 2.37% and 2.81%.
The matching figures for `O=C(NCCc1ccc(Cl)c(Cl)c1)c1ccc(CNC(=O)c2ccc(O)c(-c3ccc(Cl)c(Cl)c3)c2)cc1`: 0.99%, 1.15% and 1.06%.
Regarding `CS(=O)(=O)NCCCNCc1cccc(-c2ccc(-c3nc4cc(C(F)(F)F)ccc4[nH]3)s2)c1`, the inhibition was 1.55% in assay [1], 2.21% in assay [2] and 1.74% in assay [3].
The matching figures for `CN1CCCN(Cc2cccc(-c3ccc(NS(=O)(=O)c4cccc5cccnc45)cc3)c2)CC1`: 1.84%, 1.21% and -3.11%.
The matching figures for `CCOc1cc(C(=O)NCCCN2CCN(c3cccc(Cl)c3)CC2)ccc1-c1nc2cc(Cl)c(F)cc2[nH]1`: -0.54%, -0.11% and -0.18%.
The matching figures for `COc1ccc(CNCc2ccccc2)cc1-c1ccc(S(=O)(=O)NCCN2CCCC2)c(C)c1`: 3.15%, -0.54% and 2.34%.
Turning to `Cc1cc(Nc2cccc(C(F)(F)F)c2)nc(Nc2cccc(C(F)(F)F)c2)n1`, the inhibition in assay [1] was 4.73%; in assay [2], 4.81%; in assay [3] it was -0.49%.
Consider `CC(C)CCCC(C)(C)NC[C@@H](O)[C@H](Cc1ccccc1)NC(=O)c1cc(NC(C)C)cc(N2CCCCS2(=O)=O)c1`, for which the inhibition is -0.83% in assay [1], -1.58% in assay [2] and -3.27% in assay [3].
Regarding `O=C(/C=C/c1ccc(Cl)c(Cl)c1)NCCCCN1CCCN(C(=O)Nc2ccc(F)c(Cl)c2)CC1`, the values for the inhibition in assay [1], in assay [2] and in assay [3] were 3%, 1.91% and -0.33%, respectively.
`CCCc1cccc(OC)c1OCCCON1C(N)=NC(N)=NC1(C)C`: the inhibition in assay [1] is -2.03%; in assay [2], -0.29%; in assay [3], 0.81%.
On to `O=C(NCCc1ccccc1F)c1ccc(N2CCN(c3ccncc3)CC2)cn1`, for which the inhibition turned out to be 10.3% in assay [1], 9.09% in assay [2] and 8.65% in assay [3].
In the case of `Cc1ccc(C2CCN(CCCCNC(=O)c3ccc(-c4ccc(C(F)(F)F)cc4)cc3)CC2)c(O)c1`, the figures for the inhibition in assay [1], in assay [2] and in assay [3] were -0.37%, -0.08% and -0.78%, respectively.
The matching figures for `CCCCCCCN1CC[C@@H](CCCc2ccnc3ccc(OCCC4CCNCC4)cc23)[C@@H](CC)C1`: 7.73%, 7.46% and 6.53%.
Take `Cc1c(Cc2ccccc2)c(=O)oc2c(C)c3c(cc12)CN(CC(C)c1ccccc1)CO3` (stereo unspecified): the inhibition in assay [1] was found to be 4.3%; in assay [2], 4.73%; in assay [3], 5.8%.
The matching figures for `Cc1cccc(-c2cccc3c(NC(=O)N4CCc5cc6nccc(N7CCN8CCC[C@H]8C7)c6cc54)cccc23)n1`: 0.18%, 0.95% and 1.48%.
`Cc1[nH]c2cc(F)ccc2c(=O)c1Cc1ccc(Cl)cc1.Cc1[nH]c2cccc(F)c2c(=O)c1Cc1ccc(Cl)cc1`: the inhibition in assay [1] is 23.5% and 29.2%; in assay [2], 37.3% and 55.7%; in assay [3], 14.3% and 15%.
With `COc1cc(F)c2ncc(F)c([C@@H](O)CN3CCC(NCc4cc5c(cn4)OCCO5)CC3)c2c1`, the inhibition in assay [1] stood at 1.43%; in assay [2], 2.18%; in assay [3], 2.06%.
`COc1cc(C=CC(=O)N2CCC(CCN3CCC(c4c[nH]c5ccccc45)CC3)CC2)cc(OC)c1`: the inhibition was 4.99% in assay [1], 6.56% in assay [2] and 3.47% in assay [3].
The matching figures for `N=C(N)Nc1nc(-c2cccc(NC(=O)C(F)(F)F)c2)cs1`: 2.35%, 2.8% and 3.35%.
Regarding `Clc1ncnc2ncn(Cc3cccc(Br)c3)c12`, the results for the inhibition in assay [1], in assay [2] and in assay [3] were 15.3%, 10.7% and 10.8%, respectively.
`CCCCCCOc1ccccc1C(=O)NCCOc1ccc(Cl)cc1`: the inhibition was 3.58% in assay [1], -1.45% in assay [2] and -1.97% in assay [3].
On to `CC1(C)N=C(N)N=C(N)N1CCc1ccccc1`, for which the inhibition in assay [1] came to 11.6%; in assay [2], 7.56%; in assay [3], 8.45%.
On to `CC(=O)Nc1cccc(CNCc2ccc(-c3cnc(N4CCCC(C)(C)C4)nc3)cc2)c1`, for which the inhibition was -2.79% in assay [1], 3.36% in assay [2] and 0.65% in assay [3].
For the compound `CC(C)NCc1cccc(-c2ccc(-c3nc4cc(C(F)(F)F)ccc4[nH]3)cc2)c1`, the values for the inhibition in assay [1], in assay [2] and in assay [3] were 7.38%, 6.19% and 6.87%, respectively.
With `COc1cc(CNCCCCCCNCc2cc(OC)c3ccccc3c2OC)c(OC)c2ccccc12`, the inhibition in assay [1] amounted to 8.25%; in assay [2], 11.8%; in assay [3] it was 13.6%.
As to `CCC(C)(C)C1CCc2nc(N)nc(N)c2C1` (stereo unspecified), the values for the inhibition in assay [1], in assay [2] and in assay [3] were 67%, 71.9% and 56.1%, respectively.
With `O=C(Nc1ccc(-c2nc3ccccc3[nH]2)cc1)c1ccc(N2CCOCC2)c([N+](=O)[O-])c1`, the values for the inhibition in assay [1], in assay [2] and in assay [3] were -0.45%, -0.76% and -0.91%, respectively.
Regarding `COc1ccc2c(c1C1CCN(CCCCNC(=O)c3ccc(-c4ccc(Cl)cn4)cc3)CC1)CCCC2`, the inhibition in assay [1] came out at 2.21%; in assay [2] it was 2.74%; in assay [3] it was 3.95%.
Regarding `CC(C)(C)SCC(O)Cn1c2ccc(Br)cc2c2cc(Br)ccc21` (stereo unspecified), the figures for the inhibition in assay [1], in assay [2] and in assay [3] were 2.07%, 0.65% and -0.28%, respectively.
In the case of `CC(C)C1CCc2nc(N)nc(N)c2C1` (stereo unspecified), the inhibition in assay [1] amounted to 2.52%; in assay [2], 4.4%; in assay [3], 0.91%.
On to `CC(C)[C@H](NC(=O)c1c(F)cccc1F)C(=O)Nc1ccc(Cc2nc3ccccc3s2)cc1`, for which the inhibition in assay [1] is 4.82%; in assay [2], 4.54%; in assay [3] it was 4.17%.
In the case of `CC(C)(C)c1ccc2[nH]c(-c3ccc(C(=O)NCCCc4ccccc4)cc3)nc2c1`, the inhibition was 2.42% in assay [1], 2.97% in assay [2] and -0.47% in assay [3].
As to `CN1CCCN(Cc2ccc(-c3ccc(NC(=O)c4ccc(C#N)cc4)cc3)cc2)CC1`, the inhibition was 0.69% in assay [1], -0.51% in assay [2] and -0.13% in assay [3].
On to `O=C(Nc1cccc(CN2CCCN(Cc3ncc[nH]3)CC2)c1)c1ccc2ccccc2c1`, for which the values for the inhibition in assay [1], in assay [2] and in assay [3] were -2.43%, -3.48% and 1.4%, respectively.
